Reference: PubChem BioAssay (NCATS)
Inconclusive results are not listed. Entries that show only a call come without a potency. Unmarked numbers belong to inactive results. Active and inactive are the calls of the source. Calls come from the whole dose curve; as a rule, active = well fitted curve in the direction sought with a large enough effect; inconclusive = small, poorly fitted or top-dose-only effect, or another doubt; inactive = no such curve, though single readings can be large; an effect the other way counts as inactive or inconclusive.

What was measured:
[1] = target: Rap guanine nucleotide exchange factor 3 (Homo sapiens) (UniProt O95398); test: Confirmatory qHTS for antagonist of cAMP-regulated guanine nucleotide exchange factor 3 (EPAC1) (AID 1645880); details: EPAC1 Rap1B-BODIPY-GDP exchange, fluorescence; series mostly up to 115 µM; note: nearly all actives have a fitted effect of over 55% in size; note: potency is the fitted concentration of half-maximal effect
Chain of Rap guanine nucleotide exchange factor 3 (Homo sapiens) (O95398 whole entry, looked up): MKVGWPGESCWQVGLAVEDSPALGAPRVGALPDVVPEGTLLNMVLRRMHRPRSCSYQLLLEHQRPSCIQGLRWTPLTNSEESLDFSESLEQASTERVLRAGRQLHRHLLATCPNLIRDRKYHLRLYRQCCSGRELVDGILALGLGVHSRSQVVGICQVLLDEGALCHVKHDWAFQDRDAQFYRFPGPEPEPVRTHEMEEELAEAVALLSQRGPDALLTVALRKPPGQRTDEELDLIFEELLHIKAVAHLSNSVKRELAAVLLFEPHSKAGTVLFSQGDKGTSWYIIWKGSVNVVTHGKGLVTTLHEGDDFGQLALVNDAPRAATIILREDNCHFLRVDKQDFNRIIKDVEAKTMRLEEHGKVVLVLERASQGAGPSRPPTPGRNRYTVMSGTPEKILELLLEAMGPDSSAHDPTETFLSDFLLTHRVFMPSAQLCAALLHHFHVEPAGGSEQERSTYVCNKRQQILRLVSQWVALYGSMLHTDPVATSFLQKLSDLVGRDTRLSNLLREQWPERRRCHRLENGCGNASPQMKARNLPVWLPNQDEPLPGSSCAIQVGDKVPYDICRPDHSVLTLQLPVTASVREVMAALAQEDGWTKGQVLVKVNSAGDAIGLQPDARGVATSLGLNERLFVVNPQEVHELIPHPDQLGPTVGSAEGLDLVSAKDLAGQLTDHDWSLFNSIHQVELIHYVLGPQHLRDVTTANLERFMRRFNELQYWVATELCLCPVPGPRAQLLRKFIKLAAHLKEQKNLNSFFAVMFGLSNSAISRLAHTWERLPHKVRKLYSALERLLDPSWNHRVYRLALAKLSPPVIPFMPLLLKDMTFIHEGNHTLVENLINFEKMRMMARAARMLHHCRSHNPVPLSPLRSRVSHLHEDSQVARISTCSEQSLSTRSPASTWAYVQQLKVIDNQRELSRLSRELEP
Outline: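 Nucleotide exchange uses 100 nM EPAC1, 250 nM RAP1B-BODIPY-GDP and 50 uM GDP, with compounds in a concentration-titration series. After 5 min at room temperature, fluorescence (480 nm ex/540 nm em) is read every 5 min for 30 min. Data are normalized to control ATA and DMSO.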

[2] = target: Rap guanine nucleotide exchange factor 3 (Homo sapiens) (UniProt O95398); test: Confirmatory qHTS for agonist of cAMP-regulated guanine nucleotide exchange factor 3 (EPAC1) (AID 1645881); details: EPAC1 Rap1B BODIPY-GDP exchange fluorescence; series mostly up to 154 µM;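 note: EPAC1 catalysed release of BODIPY-GDP from Rap1B seen as fluorescence loss; nearly all actives have a fitted effect of over 75% in size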
[3] = target: Rap guanine nucleotide exchange factor 4 (Homo sapiens) (UniProt Q8WZA2); test: Confirmatory qHTS for agonist of cAMP-regulated guanine nucleotide exchange factor 4 (EPAC2) (AID 1645884); details: EPAC2 GEF activity, Rap1B-BODIPY-GDP fluorescence; series mostly up to 154 µM;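 note: nucleotide exchange releases bodipy-GDP from Rap1 and this lowers its fluorescence; nearly all actives have a fitted effect of over 65% in size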
Chain of Rap guanine nucleotide exchange factor 4 (Homo sapiens) (Q8WZA2 whole entry, looked up): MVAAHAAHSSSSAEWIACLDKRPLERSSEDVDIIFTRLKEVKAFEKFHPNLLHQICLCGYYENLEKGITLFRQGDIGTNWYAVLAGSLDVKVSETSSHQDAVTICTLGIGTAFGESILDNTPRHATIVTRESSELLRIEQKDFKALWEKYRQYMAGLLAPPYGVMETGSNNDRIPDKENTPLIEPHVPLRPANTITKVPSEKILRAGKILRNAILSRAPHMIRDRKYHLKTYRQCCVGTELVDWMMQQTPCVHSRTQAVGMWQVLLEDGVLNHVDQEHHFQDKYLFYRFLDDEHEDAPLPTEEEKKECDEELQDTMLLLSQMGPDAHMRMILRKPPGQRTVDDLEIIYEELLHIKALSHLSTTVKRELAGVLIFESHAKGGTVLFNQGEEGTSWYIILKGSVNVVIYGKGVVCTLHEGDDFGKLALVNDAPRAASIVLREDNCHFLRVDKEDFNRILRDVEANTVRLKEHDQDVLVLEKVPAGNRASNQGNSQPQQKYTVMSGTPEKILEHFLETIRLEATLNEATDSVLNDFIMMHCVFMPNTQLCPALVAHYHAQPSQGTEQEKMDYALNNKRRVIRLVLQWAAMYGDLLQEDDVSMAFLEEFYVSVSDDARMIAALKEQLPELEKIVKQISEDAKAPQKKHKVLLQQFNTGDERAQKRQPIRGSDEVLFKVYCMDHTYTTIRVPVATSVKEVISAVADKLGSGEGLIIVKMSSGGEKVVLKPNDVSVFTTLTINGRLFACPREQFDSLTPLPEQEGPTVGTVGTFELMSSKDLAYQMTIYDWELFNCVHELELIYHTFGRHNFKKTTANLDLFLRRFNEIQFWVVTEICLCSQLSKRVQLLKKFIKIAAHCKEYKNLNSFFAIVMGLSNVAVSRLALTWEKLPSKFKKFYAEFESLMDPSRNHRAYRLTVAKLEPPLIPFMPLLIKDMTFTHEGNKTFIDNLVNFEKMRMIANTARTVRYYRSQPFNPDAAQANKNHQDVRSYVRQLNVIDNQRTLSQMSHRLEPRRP

[4] = target: Rap guanine nucleotide exchange factor 4 (Homo sapiens) (UniProt Q8WZA2); test: Confirmatory qHTS for antagonist of cAMP-regulated guanine nucleotide exchange factor 4 (EPAC2) (AID 1645885); details: EPAC2 Rap1B-BODIPY-GDP exchange fluorescence, biochemical; series mostly up to 12.7 µM; note: nearly all actives have a fitted effect of over 25% in size; note: potency is the fitted concentration of half-maximal effect
[5] = target: Rap guanine nucleotide exchange factor 3 (Homo sapiens) (UniProt O95398); test: Counterscreen qHTS for antagonist of cAMP-regulated guanine nucleotide exchange factor 3 (EPAC1) (AID 1645888); details: Rap1B-BODIPY-GDP nucleotide exchange, fluorescence; series mostly up to 154 µM;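 note: fluorescence loss as bound BODIPY-GDP is released from Rap1B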
Outline: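 Rap1B-BODIPY-GDP 250 nM + GDP 50 uM; cpds 7-pt, final 9.74 nM–152 uM (activator mode) or from 7.32 nM upwards (inhibitor mode); RT; FI 480/540 nm at 5 and 30 min, then ± cAMP, reread.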

Row | SMILES | Potency [1] | Potency [2] | activation [3] | Potency [4] | activity change, negative = inhibition [5] | Potency [3] | Potency [5] | outcome [4]
1 | Cc1ccc(C(=O)Nc2ccccc2Oc2ccccc2)o1 | inactive | inactive | 4.96% [at 17.1 µM, percent relative to cAMP agonist control] | inactive | 1.6% [at 30.8 µM] | – | – | –
2 | COc1cccc(NC(=O)Cn2cc(C(=O)C3CC3)c3ccccc32)c1 | inactive | inactive | – | inactive | – | inactive | inactive | –
3 | O=C1C=CC(=O)c2c(O)c(N3CCN(CCOCCO)CC3)c(Br)c(O)c21 | 9.53 µM (active) | inactive | – | inactive | – | inactive | inactive | –
4 | COC(=O)c1cc2oc(C)cc2n1Cc1ccc(Br)cc1F | inactive | inactive | – | inactive | – | inactive | inactive | –
5 | N#Cc1c(NC(=O)c2ccc(Br)o2)n(-c2ccccc2)c2nc3ccccc3nc12 | 50.1 µM (active) | inactive | 1.83% [at 17.1 µM, percent relative to cAMP agonist control] | inactive | -1.68% [at 30.8 µM] | – | – | –
6 | COC(=O)c1c(NC(=O)c2c(OC)cccc2OC)sc2c1CCCC2 | inactive | inactive | – | inactive | – | inactive | inactive | –
7 | c1ccc(N2[C@@H]3c4ccccc4C[C@H]2c2ccccc23)cc1 | inactive | inactive | 8.36% [at 17.1 µM, percent relative to cAMP agonist control] | inactive | -11.2% [at 30.8 µM] | – | – | –
8 | C#CC(c1ccccc1)(c1ccccc1)n1ccnc1 | inactive | inactive | – | inactive | – | inactive | inactive | –
9 | COc1ccc(CCNC(=O)CSc2nc3nc(C)c(Cc4ccc(C)cc4)c(C)n3n2)cc1OC | inactive | inactive | – | inactive | – | inactive | inactive | –
10 | COc1ccc(OCC(=O)NCCC2=CCCCC2)c([N+](=O)[O-])c1 | inactive | inactive | 7.73% [at 17.1 µM, percent relative to cAMP agonist control] | inactive | -6.06% [at 30.8 µM] | – | – | –
11 | O=C(N/N=C\c1cc([N+](=O)[O-])ccc1N1CCCC1)c1ccccn1 | inactive | inactive | 3.56% [at 17.1 µM, percent relative to cAMP agonist control] | inactive | -14.6% [at 30.8 µM] | – | – | –
12 | C/C(=N\NC(=O)c1cc2ccccc2cc1O)c1cc2ccccc2o1 | 37.9 µM (active) | inactive | – | inactive | – | inactive | inactive | –
13 | CCCOC(=O)c1c(-c2ccccc2)c(-c2ccccc2)nn(C)c1=O | inactive | inactive | – | inactive | – | inactive | inactive | –
14 | CCOc1ccc(CN2C(=O)c3ccccc3Sc3ccc(C(=O)NCc4ccc5c(c4)OCO5)cc32)cc1 | inactive | inactive | – | – | – | inactive | inactive | inactive [at 12.7 µM]
15 | COc1ccc(C=NNc2ccc(S(=O)(=O)Nc3ccccc3C(=O)O)cc2[N+](=O)[O-])c(OC)c1 | 15.1 µM (active) | inactive | – | inactive | – | inactive | inactive | –
16 | O=C(NCC(c1ccco1)N1CCN(c2ccccc2F)CC1)c1cccs1 (stereo not given) | inactive | inactive | 5.11% [at 17.1 µM, percent relative to cAMP agonist control] | inactive | 6.53% [at 30.8 µM] | – | – | –
17 | C[C@@H]1CN([C@@H](C)CO)S(=O)(=O)c2ccc(Br)cc2O[C@H]1CN(C)Cc1ccccc1F | inactive | inactive | – | inactive | – | inactive | inactive | –
18 | COc1ccc2cc(-c3cn4c(n3)sc3cc(F)ccc34)c(=O)oc2c1 | inactive | inactive | – | inactive | – | inactive | inactive | –
19 | COc1cc(/C=C2\SC(=S)N(NS(=O)(=O)c3ccc(C)cc3)C2=O)ccc1O | 22.4 µM (active) | inactive | 2.55% [at 17.1 µM, percent relative to cAMP agonist control] | inactive | -2.35% [at 30.8 µM] | – | – | –
20 | O=C(Nc1ccccc1N1CCOCC1)c1cccc2c(Br)cccc12 | inactive | inactive | – | inactive | – | inactive | inactive | –
21 | O=C1NN(c2ccccc2)C(=O)/C1=C\c1ccc(-c2cc([N+](=O)[O-])ccc2O)o1 | 37.9 µM (active) | inactive | – | 60.1 µM (active) | – | inactive | inactive | –
22 | Cn1c(=O)c2c(-c3ccccc3Br)n(CCc3ccccc3)cc2n(C)c1=O | inactive | inactive | – | – | – | inactive | inactive | inactive [at 12.7 µM]
23 | CSc1nnc(-c2ccccc2)c(-c2ccccc2)n1 | inactive | inactive | – | 19 µM (active) | – | inactive | inactive | –
